# The list is not random: actives were taken first. Their share in the collection is about 22%.
# cytoskel mod: modifiers of cytoskeleton assembly | AID 836 | inhibition, % at 2 µM | HUVEC TNFa F-actin phalloidin imaging, high content | 0.18% of 91,000 active;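 active means inhibition above the batch mean plus 3 SD and confirmed as a hit by visual image inspection, cut at about 30% in these data, passing the limit was not always enough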
# E-sel TNF inh: blocks E-selectin expression induced by TNF alpha; HUVEC TNFa-induced E-selectin immunofluorescence, high content; inhibition, % at 2 µM; 0.71% of 120,000 active; AID 1246;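 active means inhibition above the batch mean plus 3 SD, and confirmed as a hit on visual image review, cut at about 43% in these data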;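 further: 0% = TNF-stimulated DMSO wells and 100% = unstimulated control wells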
# CYP2C19 inhib: blocks human cytochrome P450 2C19; P33261; CYP2C19 Supersomes, luciferin-H EGE luminescence, 30 min; inhibition, % at 5 µM; 21% of 96,000 active;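 active means CYP2C19 inhibition above a set limit at 5 µM in the primary screen, cut at about 50% in these data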;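 further: plate controls were negative control wells for no effect and 2.5 mM tranylcypromine positive control for full effect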
# CYP2C9 activ: activators of human CYP2C9. P11712. recombinant CYP2C9, luciferin-H conversion, luminescence; stronger effect = higher value; factor 1 = untreated enzyme, 0 = blocked. activation factor at 5 µM. 1.4% of 96,000 active;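 active means activation factor of 2 or more for CYP2C9 at a 5 µM dose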;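 further: 0 = sulfaphenazole-blocked wells and 1 = vehicle-only wells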
# Target sequence (P11712 whole entry, looked up): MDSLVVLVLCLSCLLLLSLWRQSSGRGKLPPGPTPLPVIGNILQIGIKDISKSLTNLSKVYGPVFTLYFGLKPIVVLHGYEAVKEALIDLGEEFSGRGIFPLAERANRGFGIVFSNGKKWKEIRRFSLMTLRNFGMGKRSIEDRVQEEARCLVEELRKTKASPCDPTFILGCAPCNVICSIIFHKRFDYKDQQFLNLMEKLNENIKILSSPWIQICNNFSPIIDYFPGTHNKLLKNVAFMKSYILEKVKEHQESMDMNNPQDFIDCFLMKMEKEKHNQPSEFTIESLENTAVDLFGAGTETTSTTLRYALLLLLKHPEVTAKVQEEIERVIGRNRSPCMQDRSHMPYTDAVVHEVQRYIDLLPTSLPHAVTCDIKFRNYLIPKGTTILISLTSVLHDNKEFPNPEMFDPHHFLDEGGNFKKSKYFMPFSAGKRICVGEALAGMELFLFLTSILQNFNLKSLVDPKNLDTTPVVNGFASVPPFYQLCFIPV
# CYP2C9 inhib: inhibitors of human CYP2C9 | P11712 | CYP2C9 Supersomes, luciferin-H conversion, luminescence | inhibition, % at 5 µM | 20% of 96,000 active;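 active means blocking of liver enzyme CYP2C9 beyond about 50% at 5 µM, limit read from the data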
# CYP2C19 act: increases human CYP2C19 enzyme activity; P33261; recombinant CYP2C19, luciferin-H EGE luminescence; stronger effect = higher value; 0 = fully inhibited enzyme, 1 = untreated enzyme; 96,000 tested, under 10 active; activation factor at 5 µM;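 active means activation factor of at least 2 at 5 µM in the primary screen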;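 further: 0 = wells with 2.5 mM tranylcypromine and 1 = vehicle-only wells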
# * marks the source's active call; other numbers are inactive results; . = not tested or not shown.
SMILES,cytoskel mod,E-sel TNF inh,CYP2C19 inhib,CYP2C9 activ,CYP2C9 inhib,CYP2C19 act
CN(C)c1cc2c(c(N(C)C)c1)C(=O)c1ccccc1C2=O,-11,-18,11,0.6,38,0.9
O=C(Nc1ccccc1Cl)C1CCN(Cc2cnn(-c3ccccc3)c2-n2cccc2)CC1,-9,.,18,0.8,23,0.8
c1ccc(CCc2nn3c(Cn4cnc5ccccc54)nnc3s2)cc1,0,-23,18,0.9,6,0.8
O=C(Nc1ccc2c(c1)OCO2)OCc1ccccc1,-2,22,92*,0.6,38,0.1
c1ccc(-c2n[nH]c(-c3ccccn3)n2)nc1,4,-3,67*,0.9,14,0.3
COc1ccc(O/C(=N\S(=O)(=O)c2ccccc2)c2ccccc2)cc1,-8,-9,12,0.9,11,0.9
CCCNC(=O)COC(=O)c1cccnc1Nc1ccccc1F,.,19,.,.,.,.
COc1ccccc1C1CN(c2ccc(F)cc2F)N=C1c1cccs1 (stereo not given),-4,9,70*,0.1,91*,0.3
CCNc1nc(NCC)n2c(SCc3nc4ccccc4c(=O)[nH]3)nnc2n1,2,-30,24,0.9,5,0.8
COc1ccc(C2CC(c3ccccc3)=NN2c2ccc(/C=N/NC(=O)c3ccncc3)cc2)cc1 (stereo not given),-2,-9,17,0.4,56*,0.8
O=C(CC1CCCC1)Nc1nnc(C2CC2)s1,-6,.,52*,0.8,17,0.5
CCn1c(=O)n(CC)c2cc(S(=O)(=O)NCCOc3ccccc3)c(C)cc21,-14,-28,51*,0.3,72*,0.5
Cc1noc(C)c1S(=O)(=O)N1CCC(C(=O)NC2CCN(Cc3ccccc3)CC2)CC1,.,32,-6,1,-5,1.1
CC1CCN(C(=O)CSc2nc3c(cnn3-c3ccccc3)c(=O)[nH]2)CC1,-3,.,4,0.6,37,1
CCOC(=O)N1CCC(n2c(SCC(=O)OCc3ccccc3)nc3ccsc3c2=O)CC1,-18,-6,38,0.5,47,0.6
COc1ccc(N(CC(=O)Nc2ccccc2C)S(=O)(=O)c2ccccc2[N+](=O)[O-])c(OC)c1,.,-33,.,.,.,.
CCC(C(=O)N1CCN(c2cccc(Cl)c2)CC1)c1ccccc1 (stereo not given),-17,-2,95*,0,100*,0
CCN(CC)S(=O)(=O)c1cccc(C(=O)Nc2cccc(C)c2)c1,.,-53,44,0.7,32,0.6
O=C1Nc2c(c(=O)[nH]c(=O)n2-c2ccccc2F)C(C(F)(F)F)(C(F)(F)F)N1,-14,-3,.,.,.,.
Fc1ccccc1NC(=S)NCCc1ccccc1,-8,12,80*,0.7,27,0.2
CCn1cc2c(c1-c1cccc(C)c1)c(=O)n(C)c(=O)n2C,.,-5,15,1.1,-6,0.8
COc1ccc(CCN/C=C2/CC(=O)NC2=O)cc1OC,27,.,8,1,2,0.9
COc1cc(CN2CCC(C(=O)N3CCN(c4ccccc4F)CC3)CC2)cc(OC)c1O,-8,.,5,0.3,70*,0.9
Cc1ccc(C)c(S(=O)(=O)N2CCN(C(=O)c3cnccn3)CC2)c1,-26,7,51*,0.5,51*,0.5
O=C(NCCc1ccncc1)Nc1ccccc1,5,-5,.,.,.,.
SMILES,cytoskel mod,E-sel TNF inh,CYP2C19 inhib,CYP2C9 activ,CYP2C9 inhib,CYP2C19 act
CCOC(=O)C(NC(=O)CC(C)C)(Nc1cc(C)on1)C(F)(F)F (stereo not given),6,.,38,0.9,8,0.6
Cc1ccccc1OCc1nc(-c2ccccc2)no1,-12,5,-1,1.1,-8,1
O=C(Nc1ccc(S(=O)(=O)N2CCCCC2)cc1)c1ccc(CN2CCc3ccccc3C2)cc1,0,9,49,0.3,68*,0.5
COC(=O)c1ccccc1NC(=O)Cn1cnc2cc(C)c(C)cc21,32,21,42,0.8,16,0.6
COC(=O)c1ccc(NC(=O)c2cn(-c3ccccc3)nc2-c2ccncc2)cc1,-7,27,39,0.8,16,0.6
Cc1ccc(S(=O)(=O)N2CCN(C3CC(=O)N(Cc4ccccc4)C3=O)CC2)cc1C (stereo not given),5,-6,60*,1.6,-58,0.4
CN(C)S(=O)(=O)c1ccc(C(=O)OCC(=O)NC(=O)NCc2ccccc2)cc1,19,-55,-17,1.1,-11,1.2
CC(=O)Nc1cc(S(=O)(=O)Nc2ccccc2C)c(C)cc1C,-2,-32,51*,1.3,-32,0.5
COC(=O)Cc1[nH]nc2c1C1(C(=O)N(Cc3ccccc3)c3ccccc31)C(C#N)=C(N)O2 (stereo not given),-16,-18,64*,0.4,61*,0.4
Cc1ccccc1-n1nc2c(c1NC(=O)COc1ccc(Cl)cc1)CS(=O)C2 (stereo not given),21,3,100*,0.8,22,0
CCCCOc1ccc(Cl)cc1CSc1n[nH]c(C)n1,11,-10,85*,0.4,64*,0.2
Cc1ccc(C(C(=O)NC2CCCCC2)N2CCCC2)cc1 (stereo not given),.,-112,0,0.9,6,1
CC1=NCCN1S(=O)(=O)c1cc(Cl)ccc1Cl,-31,-10,51*,2.8*,-178,0.5
CC1=NOC(=O)/C1=C\c1ccc(-c2cc(Cl)ccc2Cl)o1,12,5,60*,1,4,0.4
Cn1nc(C(F)(F)F)c(C(=O)Nc2ccc(F)cc2F)c1Sc1cccc(Cl)c1,-26,13,54*,0.6,36,0.5
O=C1c2ccccc2C(=O)N1CCCc1nc2ccccc2c(=O)n1CCCn1ccnc1,7,-9,86*,0,99*,0.1
Cn1c(=O)c2c(ncn2Cc2ccc(Cl)c(Cl)c2)n(C)c1=O,-10,-9,92*,0.4,61*,0.1
O=c1oc(-c2cccs2)nc2sc3c(c12)CCCC3,-2,-4,20,0.4,64*,0.8
CN(C)c1ccc(NC(=O)Oc2ccccc2)cc1,.,14,91*,0.9,6,0.1
COC(=O)c1cccc(NS(=O)(=O)c2cccs2)c1C,9,23,14,0.3,74*,0.9
S=C1NCCOCCOCCOCCOCCNC(=S)NCCOCCOCCOCCOCCN1,-13,-15,.,.,.,.
CCOC(=O)C1=C(COC(=O)C2(C)CC2(Cl)Cl)NC(=O)NC1c1ccc(OC)cc1 (stereo not given),.,28,.,.,.,.

# From PubChem
